# HT1080NT lethal: kills 2HG-producing HT-1080-NT fibrosarcoma cells; actives 1.6% (n = 360,000); HT-1080-NT fibrosarcoma viability, CellTiter-Glo ATP luminescence, 48 h; Potency, µM (doses to about 46.1 µM), inactives show at the highest dose activity, negative = less viability, hits mostly cytotoxic; AID 686970;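 also: NT is the 2HG producing partner of a matched IDH1 knockdown line; potency is read from the fitted curve at half-maximal effect; 0% = DMSO-treated cells and -100% = media-only wells without cells; nearly all actives have a fitted effect of over 55% in size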
#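 Fibrosarcoma NT cells, 750 per well in 5% FBS RPMI, were exposed to compound for 48 hours. Viability: CellTiter-Glo luminescence.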
# DT40 TDP1 CPT: DT40-hTDP1 cell growth loss with CPT; actives 12% (n = 420,000); chicken DT40 Tdp1-/-;hTDP1 cells + 20 nM CPT, ATP luminescence, 48 h; Potency, µM (top dose mostly 46.2 µM), without a hit: top-dose activity change, negative = growth inhibition, hits mostly inhibitors; also: potency is read from the fitted curve at half-maximal effect; nearly all actives have a fitted effect of over 55% in size
#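 Chicken DT40 Tdp1-/- cells stably complemented with human TDP1 were seeded at 400 cells/well in medium containing 20 nM camptothecin, exposed to pin-transferred compounds, and grown at 37 °C for at least 48 hr. Viability was read as ATP luminescence.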
# HT1080 IDH1KD tx: HT-1080 IDH1 knockdown cell toxicity (counter line); HT-1080 IDH1 knockdown viability, ATP luminescence, 48 h; Potency, µM (series often up to 46.1 µM), for the others: top-dose activity, negative = toxicity, usual class: cytotoxic; AID 686971; actives 2% (n = 360,000);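 also: potency is read from the fitted curve at half-maximal effect; 0% = DMSO wells and -100% = cell-free medium wells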
#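 CellTiter-Glo luminescence after 48 h compound exposure at 37 degrees C of IDH1-knockdown HT-1080 cells in 5% FBS RPMI. %Activity scaled between DMSO wells and cell-free media wells, with curves fitted and assigned curve classes.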
# DT40 TDP1 no CPT: qHTS for Inhibitors of human tyrosyl-DNA phosphodiesterase 1 (TDP1): qHTS in cells in absence of CPT | DT40 Tdp1-/- hTDP1 cells, no CPT, ATP luminescence, 48 h | Potency, µM (series often up to 46.2 µM), inactives show at the highest dose activity change, negative = growth inhibition, hits mostly inhibitors | actives 15% (n = 420,000) | AID 686978, 2013; also: potency is read from the fitted curve at half-maximal effect; nearly all actives have a fitted effect of over 55% in size
#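 Growth of hTDP1-complemented DT40 Tdp1-knockout cells is measured by ATP luminescence after at least 48 hr compound exposure at 37 °C, with DMSO substituting for the 20 nM CPT used in the parallel screen.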
# IL-1B inflam inh: blocks inflammasome-driven IL-1 beta release; THP-1 LPS/ATP IL-1B secretion, AlphaLISA, 16 h; active compounds read low; activity change, % at 57.5 µM; actives 4.7% (n = 360,000); AID 743279; in the data active = activity change below about -50%; inconclusive = mostly about -30% to -49%
#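 THP-1 cells pretreated 1 hr with compounds (up to 57.5 uM final), then stimulated with LPS (250 ng/mL final) plus ATP (1.25 mM final); secreted IL-1B measured by AlphaLISA after 16 hr, decreased signal indicating inhibition.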
# ELG1 DNA repair: ELG1-dependent DNA repair inhibition; HEK293T ELG1-luciferase reporter, luminescence, 16 h; DNA damage induced by 5-fluorouridine; Potency, µM (doses to about 46.1 µM), without a hit: at the top dose activity change, negative = inhibition, most hits filed as inhibitors; actives 2.3% (n = 330,000); AID 504467; also: potency is read from the fitted curve at half-maximal effect; nearly all actives have a fitted effect of over 55% in size
#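 DMSO vehicle served as the neutral condition. Each well held 2,000 cells given 5-fluorouridine plus compound; after 16 hr at 37 °C/5% CO2, ONE-Glo was added and luciferase measured 30 min later.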
# * = called active by the depositor; ? = inconclusive; / = no result shown. Shown are actives, neighbours in structure and some others; about 19% of the full set was active somewhere. Unless noted, calls follow the shape of the dose curve; as a rule, active = well fitted curve in the direction sought with a large enough effect; inconclusive = small, poorly fitted or top-dose-only effect, or another doubt; inactive = no such curve, though single readings can be large; an effect the other way counts as inactive or inconclusive. Unless noted, % is scaled to controls: 0 for no effect and ±100 for the full control effect.
SMILES,HT1080NT lethal,DT40 TDP1 CPT,HT1080 IDH1KD tx,DT40 TDP1 no CPT,IL-1B inflam inh,ELG1 DNA repair
Oc1ccccc1CN(Cc1ccco1)CC(O)COCc1ccc(Cl)cc1 (centres undefined),?,15µM*,?,18µM*,-99*,?
CCOCCn1c(=O)c2c(nc3n2CC(C)CN3Cc2ccccc2)n(C)c1=O (centres undefined),5%,?,18%,?,29,-26%
CCN1CCN(C(c2ccc(C)cc2)c2sc3nc(-c4ccco4)nn3c2O)CC1 (centres undefined),/,4%,/,0%,/,/
COc1ccc(Cn2nnc3c(=O)[nH]c(C4CCCN(C(=O)c5ccccc5)C4)nc32)cc1 (centres undefined),0%,-29%,-1%,-23%,12,-2%
Cc1ccc(NC(=O)C2(C)CCN2C(=O)C2(c3ccc(Cl)cc3)CC2)cc1 (centres undefined),-12%,15µM*,-19%,18µM*,16,/
CCc1ccc(NC(=O)C2CCCN(S(=O)(=O)c3cccc4cccnc34)C2)cc1 (centres undefined),/,18µM*,/,16µM*,/,/
Cc1ccccc1N1CC(C(=O)Nc2ccc(S(=O)(=O)N3CCCCC3)cc2)CC1=O (centres undefined),2%,?,-8%,16µM*,-4,?
O=C(Nc1nccs1)[C@@H]1CC=C[C@@H]2CCN(Cc3ccccc3)C(=O)[C@@H]21,-4%,?,6%,?,-1,/
CCN(c1ccccc1)S(=O)(=O)c1nnc(NC(=O)COc2cccc(C)c2)s1,/,5%,/,1%,/,/
COc1ccccc1NS(=O)(=O)c1ccc(Cl)c(NC(=O)C(C)N2C(=O)c3ccccc3C2=O)c1 (centres undefined),17%,5%,10%,-13%,24,13%
CC(C)(C)CC(C)(C)N=C1Nc2cc(Cl)c(Cl)cc2N[C@]12C[C@H]1CCCC(=O)N3CC[C@@H](C2)[C@@H]13,/,?,/,11µM*,/,/
COc1ccc(NC(=O)C2COc3ccccc3C2)cc1Cl (centres undefined),/,18µM*,/,16µM*,/,/
N#CCCCc1cc2ccccc2cn1,3%,-13%,6%,-13%,0,?
Cc1ccccc1-c1cnc2c(c1)C(=O)N([C@@H](C)CO)C[C@@H](C)[C@H](CN(C)Cc1ccccc1F)O2,-4%,?,-5%,16µM*,-22,/
CN(C(=O)c1cccc(NC(=O)Cc2ccc(NC(=O)C3CCN(C(=O)CCc4ccccc4)CC3)cc2)c1)C1CCC1,3%,13µM*,-1%,13µM*,-17,/
CN(C)CCNC(=O)c1ccc(COCC(F)(F)F)cc1,7%,-10%,13%,-9%,13,15%
COc1ccc(C(=O)C(C)Sc2nnc(C3CC3)n2C2CC2)cc1 (centres undefined),-2%,-21%,3%,2%,-10,26%
COc1ccc(CCNC(=O)c2ccc(CNS(=O)(=O)c3ccccc3)cc2)cc1OC,-12%,18µM*,-3%,16µM*,-11,?
COc1cccc(C(=O)Nc2cccc(-c3ccc(N4CCOCC4)nn3)c2)c1OC,-21%,?,?,23µM*,-10,-17%
CC(=O)c1ccc(NC(=O)C2CCN(S(=O)(=O)c3cccc4cccnc34)CC2)cc1,0%,15%,2%,0%,18,9%
CCCCNc1ccc(-c2nc(-c3ccco3)no2)cc1[N+](=O)[O-],/,-26%,/,?,/,/
COC(=O)C[C@@H]1OC[C@H](C)N1S(=O)(=O)c1ccc(C)cc1,25%,-3%,19%,0%,-5,/

# Source: PubChem BioAssay (National Center for Advancing Translational Sciences (NCATS))
